S2 tox: cell viability loss in ATXN counter-screen; S2 cells (HEK-293 line with an ATXN2-luciferase reporter) viability, CellTiter-Fluor protease fluorescence, 24 h; Potency, µM (doses to about 56.7 µM), usual class: cytotoxic; AID 651635; 400,000 compounds, 0.49% hits; note: nearly all actives have a fitted effect of over 40% in size
HT1080 IDH1KD tx: toxicity to HT-1080 IDH1 knockdown cells (counter line); HT-1080 IDH1 knockdown viability, ATP luminescence, 48 h; Potency, µM (doses to about 46.1 µM), actives largely listed as cytotoxic; 360,000 compounds, 2% hits
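Knockdown cells (IDH1KD HT-1080) received compounds 2 h after plating at 750 cells/well and were kept 48 h at 37 °C in 5% FBS RPMI. A CellTiter-Glo luminescence read gave % activity for curve fitting.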
HepG2 tox: HepG2 cytotoxicity, counter-screen for TGF-b inhibitors; HepG2 CAGA-GFP viability, ATP luminescence, 18 h; Potency, µM (top dose mostly 46.1 µM), actives largely listed as cytotoxic; 410,000 compounds, 0.76% hits
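CellTiter-Glo luminescence gave cytotoxicity after 18 hours at 37 degrees C. The cells were HepG2 CAGA-GFP in 1% FBS DMEM, stimulated with 500 pg/mL TGF-beta after compound addition. %Activity was normalised to no-cell wells (complete cell-killing) and DMSO (no toxicity), and curves were fitted and classified.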
ATXN2 expr inh: inhibitors of ATXN2 expression; Potency, µM (titrated, usually from 57 µM), actives largely listed as inhibitors; 360,000 compounds, 0.72% hits; AID 1745845; HEK-293 ATXN2-luciferase reporter, luminescence, 24 h; note: nearly all actives have a fitted effect of over 55% in size
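qHTS (up to 57 uM final) was run with 24 h compound exposure of reporter cells at 37 °C. Each well was multiplexed: SteadyGlo luminescence measured ATXN2-luciferase expression after a fluorogenic Gly-Phe-AFC viability readout (25 uM final).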
HT1080-NT tox: kills 2HG-producing HT-1080-NT fibrosarcoma cells. 360,000 compounds, 1.6% hits. Potency, µM (doses to about 46.1 µM), most hits filed as cytotoxic. HT-1080-NT fibrosarcoma viability, CellTiter-Glo ATP luminescence, 48 h;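 note: NT is the 2HG producing partner of a matched IDH1 knockdown line; nearly all actives have a fitted effect of over 55% in size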
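Viability of the 2HG-overproducing fibrosarcoma line after 48 hours of compound exposure at 37 degrees C was determined by luminescence with CellTiter-Glo, and concentration-effect curves were then fitted and categorized.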
TGFb inhibitor: inhibitors of TGF-b signaling; HepG2 CAGA-GFP TGF-b/SMAD3 reporter, GFP fluorescence, 18 h; TGF-beta stimulated, 500 pg/mL final; Potency, µM (titrated, usually from 46.1 µM), hits mostly inhibitors; 410,000 compounds, 1.2% hits; AID 588855; note: nearly all actives have a fitted effect of over 65% in size
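Per well, imaged GFP fluorescence of HEPG2 CAGA-GFP cells gives the signal; cells get compound, then TGF-beta (500 pg/mL final), 18 h at 37 degrees C; %Activity versus -TGF-beta and +DMSO controls.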
Large screens that a line does not name were inactive; ! = repeats disagree. Rows were chosen to be rich in hits. Some 3.9% of all compounds tested hit in one or more screens of this group. Calls come from the whole dose curve; as a rule, active = well fitted curve in the direction sought with a large enough effect; inconclusive = small, poorly fitted or top-dose-only effect, or another doubt; inactive = no such curve, though single readings can be large; an effect the other way counts as inactive or inconclusive.

Oc1ccc2c3c1O[C@H]1[C@@H](O)CC[C@@]4(O)[C@@H](C2)N(CC2CCC2)CC[C@]314	none
COc1ccc(C2C=C(c3ccccc3)Nc3nc(NC(=O)/C=C/c4ccccc4Cl)nn32)cc1 (configuration not stated)	ATXN2 expr inh inconclusive, TGFb inhibitor inconclusive (no result: HT1080 IDH1KD tx, HT1080-NT tox)
CC1Cc2ccccc2N1C(=O)COC(=O)c1ccc(Cl)nc1 (configuration not stated)	none
COc1cccc(OC)c1C1=NCC(=O)Nc2c1oc1ccc(Br)cc21	S2 tox inconclusive, HT1080 IDH1KD tx 2.91µM, HT1080-NT tox inconclusive, TGFb inhibitor 15.8µM
CCc1ccccc1NC(=O)C(CC)Oc1ccccc1-c1nnc(-c2ccccc2)o1 (configuration not stated)	S2 tox inconclusive, ATXN2 expr inh inconclusive (no result: HT1080 IDH1KD tx, HT1080-NT tox)
CCC12CN3CCN(CC(C3)/C1=N/NC(=O)c1ccncc1)C2	TGFb inhibitor 1.12µM
CCCCCCC(=O)N/N=C/c1c(O)n(C(C)CC)c(=S)[nH]c1=O (configuration not stated)	HT1080 IDH1KD tx 14.6µM, HT1080-NT tox inconclusive, TGFb inhibitor inconclusive (no result: ATXN2 expr inh)
Cc1ccc(Cl)cc1NC(=O)Cn1c(=O)oc2cc(S(=O)(=O)N3CCCC3)ccc21	none (no result: S2 tox, HT1080 IDH1KD tx, ATXN2 expr inh, HT1080-NT tox, TGFb inhibitor)
COc1cccc2c1C(=O)c1c(O)c3c(c(O)c1C2=O)C[C@@](O)(C(=O)CO)CC3OC1CC(N2CCOC(OC)C2)C(O)C(C)O1 (some centres not stated)	S2 tox 44.7µM, ATXN2 expr inh 28.2µM (no result: HT1080 IDH1KD tx, HepG2 tox, HT1080-NT tox, TGFb inhibitor)
O=C1CN=C(c2ccccc2)c2oc3ccc(Br)cc3c2N1	S2 tox inconclusive
C[N+](C)(C)CC1CCCc2ccccc2C1=O (configuration not stated)	S2 tox inconclusive, HT1080 IDH1KD tx 5.8µM, ATXN2 expr inh inconclusive, HT1080-NT tox inconclusive, TGFb inhibitor inconclusive
CC(O)C1C=CC=CC(=O)OC2CC3OC4C5OC5(C)CCC4(COC(=O)C4OC4(C)C(O)CO1)C2(C)C31CO1 (configuration not stated)	S2 tox 0.0067µM, ATXN2 expr inh inconclusive, HT1080-NT tox inconclusive, TGFb inhibitor 0.251µM (no result: HT1080 IDH1KD tx)
COC12C(COC(N)=O)C3=C(C(=O)C(C)=C(N)C3=O)N1CC1C2N1C (configuration not stated)	S2 tox inconclusive, HT1080 IDH1KD tx inconclusive, ATXN2 expr inh 6.31µM, HT1080-NT tox inconclusive
O=Nc1c(O)c2ccccc2c2ccccc12	S2 tox 15.8µM, HT1080 IDH1KD tx 2.91µM, HepG2 tox 2.82µM, ATXN2 expr inh 7.94µM, HT1080-NT tox 6.51µM, TGFb inhibitor 2.24µM
COC1=C(C)C(=O)C2=C(C1=O)C(CO)N1C(C#N)C3CC4C(C1C2N1CCOC41)N3C (configuration not stated)	S2 tox inconclusive, HT1080 IDH1KD tx 0.651µM, ATXN2 expr inh inconclusive, TGFb inhibitor 7.08µM
O=C(Nc1c(Cl)cccc1Cl)Oc1cccc2cccnc12	HT1080 IDH1KD tx 3.66µM, ATXN2 expr inh inconclusive, HT1080-NT tox 6.51µM, TGFb inhibitor inconclusive (no result: S2 tox)
c1ccc2c(c1)[IH]c1ccccc1-2	S2 tox inconclusive, HT1080 IDH1KD tx 0.461µM, ATXN2 expr inh 7.94µM, HT1080-NT tox 0.461µM, TGFb inhibitor 4.47µM
O=c1nc(/C=C/c2ccc(Cl)cc2Cl)cc(C(F)(F)F)[nH]1	HepG2 tox 11.2µM, TGFb inhibitor 15.8µM (no result: ATXN2 expr inh)
C[N+](C)(C)CC1CCCC(C[N+](C)(C)C)C1=O (configuration not stated)	S2 tox inconclusive, HT1080 IDH1KD tx 3.66µM, ATXN2 expr inh inconclusive, HT1080-NT tox inconclusive, TGFb inhibitor 12.6µM
O=[N+]([O-])c1ncc[nH]1	none (no result: S2 tox, HT1080 IDH1KD tx, HepG2 tox, HT1080-NT tox, TGFb inhibitor)
OC(COCc1ccc(Cl)cc1)CN1CC=C(c2ccccc2)CC1 (configuration not stated)	S2 tox inconclusive, HT1080 IDH1KD tx inconclusive, HepG2 tox 28.2µM!, TGFb inhibitor inconclusive
CCCCCCC(=O)N/N=C/c1c(O)n(C2CC2)c(=S)[nH]c1=O	ATXN2 expr inh inconclusive
N=c1c2c(n(Cc3ccc(Cl)cc3Cl)c3c1CCC3)CCCC2	HT1080 IDH1KD tx 14.6µM, ATXN2 expr inh inconclusive, HT1080-NT tox 20.6µM
CC(=O)OC1C(=O)OCC23CCC4(C)OC4C2OC2CC(OC(=O)C=CC=CC(=O)OCCC1C)C3(C)C21CO1 (configuration not stated)	S2 tox 0.0299µM, ATXN2 expr inh inconclusive, HT1080-NT tox 1.46µM (no result: HT1080 IDH1KD tx)
ClCCN(CCCl)c1ccc(C2=NCCc3ccccc32)cc1	S2 tox inconclusive, TGFb inhibitor inconclusive
O=S(=O)(CC1CS1)c1ccc(Oc2ccccc2)cc1 (configuration not stated)	none (no result: S2 tox, HT1080 IDH1KD tx, HepG2 tox, HT1080-NT tox, TGFb inhibitor)
OC(CN1CC=C(c2ccccc2)CC1)c1ccccc1 (configuration not stated)	none
CCCCNC(=O)c1cc(-c2cccnc2)nc2ccc(S(=O)(=O)NCCCC)cc12	S2 tox inconclusive (no result: HT1080 IDH1KD tx, HT1080-NT tox)
COc1ccc2c(c1)C(c1ccc(N(CCCl)CCCl)cc1)=NCC2	S2 tox inconclusive, HT1080 IDH1KD tx 25.9µM, ATXN2 expr inh inconclusive, HT1080-NT tox inconclusive, TGFb inhibitor inconclusive
CCCCCCC(=O)N/N=C/c1c(O)n(CCc2ccccc2)c(=O)[nH]c1=O	S2 tox inconclusive, HT1080 IDH1KD tx inconclusive, ATXN2 expr inh 17.8µM
C[CH2][Hg][S]c1ccccc1C(=O)O	S2 tox 4.47µM, HT1080 IDH1KD tx 3.26µM, HepG2 tox 2.51µM, ATXN2 expr inh 6.31µM, HT1080-NT tox 2.31µM, TGFb inhibitor 4.47µM
CCCOc1ccc(C(=O)CCC(=O)NNC(=O)c2ccncc2)cc1	S2 tox inconclusive, TGFb inhibitor inconclusive
O=C1CN=C(c2ccc(Br)cc2)c2oc3ccccc3c2N1	S2 tox inconclusive, HT1080 IDH1KD tx 11.6µM, ATXN2 expr inh inconclusive, HT1080-NT tox 14.6µM
O=C(O)c1ccccc1SCC(=O)N1c2ccccc2Sc2ccccc21	TGFb inhibitor inconclusive
CC(C)(N)Cc1ccccc1Cl	none (no result: HT1080 IDH1KD tx, HepG2 tox, HT1080-NT tox, TGFb inhibitor)
O=C(CN1CC=C(c2ccccc2)CC1)Nc1cc(Cl)ccc1Cl	TGFb inhibitor 12.6µM
Cc1ccc(C2NC(=O)NC3=C2CCc2ccccc23)cc1 (configuration not stated)	S2 tox inconclusive, HT1080 IDH1KD tx inconclusive
O=C(Nc1cccc(Br)c1)Oc1cccc2cccnc12	S2 tox inconclusive, HT1080 IDH1KD tx inconclusive, HepG2 tox 2.82µM, ATXN2 expr inh 6.31µM, HT1080-NT tox 16.4µM, TGFb inhibitor inconclusive
Cc1nn(Cc2ccc(Cl)cc2Cl)c(Cl)c1C(=O)O	none (no result: ATXN2 expr inh)
COc1ccc(-c2nn3c(=O)cc(CN4CCN(S(=O)(=O)c5ccc(C)cc5)CC4)nc3s2)cc1	S2 tox inconclusive (no result: HT1080 IDH1KD tx, HT1080-NT tox)
